# “And” between values parts separate entries of the source, which are not always exact repeats. Equal values may be shown once. This is part of a sample that, as a whole, favours compounds with a hit. Of some 79,000 tested, about 15% had one in any assay. A number with no mark means an inactive call. The source made the active and inactive calls. No stated cut-off is given here; in the data, active means growth inhibition above about 70%; inactive means the rest. Where a SMILES comes first, the peptide text is derived from it.
# Key:
# [1] = NCI Yeast Anticancer Drug Screen. Data for the rad50 strain (AID 155);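 further: 0% = growth of vehicle-only cultures of the same strain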; conditions: S. cerevisiae rad50 strain growth inhibition, active compounds read high; at 50.0 µM unless noted
# In short: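 DNA repair mutant yeast, compound exposure, growth read-out; inhibition is taken relative to vehicle.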
# [2] = NCI Yeast Anticancer Drug Screen. Data for the mec2-1 strain (AID 157); conditions: S. cerevisiae mec2-1 strain, active compounds read high; at 50.0 µM unless noted
# In short: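 mec2-1 yeast strain, carrying an alteration in DNA damage repair or cell cycle control, was exposed to compounds; growth inhibition was measured relative to vehicle-treated controls.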
# [3] = NCI Yeast Anticancer Drug Screen. Data for the sgs1 mgt1 strain (AID 161);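 further: 0% = growth of cultures given vehicle only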; conditions: S. cerevisiae sgs1 mgt1 strain, active compounds read high; at 50.0 µM unless noted
# In short: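 This yeast growth screen uses a strain with defined DNA-repair lesions; compound-treated growth is compared with vehicle-treated growth.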
# [4] = NCI Yeast Anticancer Drug Screen. Data for the cln2 rad14 strain (AID 165);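 further: 0% = growth equal to vehicle treated cultures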; conditions: S. cerevisiae cln2 rad14 strain, active compounds read high; at 50.0 µM unless noted
# In short: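 Yeast carrying cln2 and rad14 alterations (cell cycle control and DNA damage repair) were exposed to compounds. Growth inhibition was measured against vehicle-treated controls.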
# [5] = NCI Yeast Anticancer Drug Screen. Data for the bub3 strain (AID 167); conditions: S. cerevisiae bub3 mutant strain, active compounds read high; at 50.0 µM unless noted
# In short: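 In this screen, a yeast mutant lacking normal mitotic checkpoint function is challenged with compound. Relative growth versus vehicle gives the inhibition value.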
# [6] = NCI Yeast Anticancer Drug Screen. Data for the mlh1 rad18 strain (AID 175); conditions: S. cerevisiae mlh1 rad18 strain growth inhibition, active compounds read high; at 50.0 µM unless noted
# In short: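 Growth inhibition of the yeast strain was measured after compound exposure and expressed relative to vehicle-treated controls. The strain carries defined defects in DNA damage repair.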
SMILES,growth inhibition [1],growth inhibition [2],growth inhibition [3],growth inhibition [4],growth inhibition [5],growth inhibition [6]
O=C1OC(=O)C2=C1CCc1ccc3ccccc3c12,-29.8%,-22.1%,5.9%,-29.6%,5.75%,-5.2%
O=C(O)C1Oc2cc3ccccc3cc2O1,30.4%,16.4%,19.8%,20.3%,23.1%,24.5%
COC(=O)C(C)(C)C(C)=O,-40%,-47.1%,-37.5%,7.5%,-26.9%,-30.4%
O=C(O)COc1ccc(F)cc1F,-22.5%,-3.05%,1.65%,-31.4%,0.95%,-16.4%
C=C1c2nc3ccccc3n2C=C(c2ccccc2)N1c1ccc(OC)cc1,-6.5%,15.3%,-9.25%,-5.85%,17.5%,7.05%
CCNc1ncnc2ncn(C)c12,18.9%,-6.9%,15.1%,12.6%,15.1%,-0.5%
CCCCCCCc1nc(CCCCCCC)nc(CCCCCCC)n1,1.05%,12.9%,6%,-15.1%,19.8%,12.6%
COC(=O)Cc1cc(C)n(C)c(=O)c1CN1C(=O)c2ccccc2C1=O,10.6%,-10.9%,5.4%,12.4%,-11.2%,20.8%
CC(C)C(C(N)=O)(C(=O)O)C(C)C,-4.25%,4.05%,4.6%,5.2%,-5.5%,6.85%
Cc1cc(C(=O)O)c(C(=O)O)c(Cl)n1,-9.15%,-5%,0.45%,-12.9%,-16.9%,4.8%
CN1c2ccccc2C2CCCCC21 (centres undefined),11.6%,9.7%,2.15%,-20.2%,22.8%,4.25%
Nc1ncnc2c1ccn2COCCO,-8.25%,1.55%,4.7%,-43.9%,-12.5%,-3.9%
C#CCN(N=O)C(=O)NCCCCC(NC(=O)OCc1ccccc1)C(=O)OCc1ccccc1 (centres undefined),-6.65%,-8.15%,-26.6%,-4.5%,10.3%,-24.9%
CN1C(=O)N(C)C2(O)c3ccccc3C(=O)C12O (centres undefined),14.6%,2.9%,18.9%,15%,19.8%,38.9%
Cc1cc2c(C)nn(Cc3ccccc3)c2c(C(N)=O)c1C,9.85%,-6.65%,-10%,35.6%,-3.1%,51.4%
CC(CN(C)C)C(=O)/C=C/c1ccc(Cl)cc1 (centres undefined),20%,19%,1.75%,2.8%,-13.7%,18.4%
O=C1CSC(c2ccccc2Cl)N1N1C(=O)CSC1c1ccccc1Cl (centres undefined),32.4%,19.2%,28.1%,27.5%,24.3%,28.1%
C(=Nc1cccc2ccccc12)c1cccs1,-8.95%,-4.85%,2.6%,-19%,0.25%,-19.8%
NC(=O)C1CCCN1C(=O)C(N)Cc1ccccc1 (stereo not drawn) (H-Phe-Pro-NH2; configuration not given here),-26.9%,-44.1%,-21.1%,5.7%,4.7%,-9.05%
Cc1nccn1C(/C(=N/O)c1ccccc1)c1ccccc1 (centres undefined),-0.55%,10.4%,-0.5%,13.7%,10.8%,3.2%

SMILES,growth inhibition [1],growth inhibition [2],growth inhibition [3],growth inhibition [4],growth inhibition [5],growth inhibition [6]
CC(C)CCN,2.75%,8.9%,-3.35%,19.1%,3.3%,30.2%
CCCCCCCC/C=C\CCCCCCCC(=O)NN,-7.85%,0.15%,-4.25%,-76%,-2.7%,-12.8%
Cc1ccc(C(C)C)cc1NC(=O)c1ccc([N+](=O)[O-])cc1,-5.15%,16.4%,16.9%,-5.8%,2.6%,21.6%
COC(=O)C(=O)C(C(=O)OC)C(=O)C(=O)Nc1ccccc1C(N)=O (centres undefined),-33.5%,-7.55%,-25.6%,-10.2%,-27.9%,-21.2%
CCCCCCCCCc1cc(=O)c2c(O)cccc2o1,-25.8%,-30.6%,-11%,-20.1%,18.6%,-22.4%
C[Si](C)(C)Cn1cccc1,-7.5%,8.9%,5%,-37.6%,-1.15%,-8.85%
C=C1CC(c2ccccc2)(c2cccs2)OC1=O (centres undefined),67.7%,93.6% (active),96.2% (active),14.3%,90.5% (active),90.7% (active)
CC(=O)O[C@@H]1C(=O)C=C(C)[C@@H]2[C@@H](OC(=O)C=C(C)C)[C@H]3OC(=O)C[C@H]4[C@@H](C)[C@@H](O)[C@]5(O)OC[C@]34[C@H]5[C@@]12C,87.4% (active),71.5% (active),71.8% (active),88.5% (active),79.5% (active),91.8% (active)
COc1ccc(/C=C/C(=O)O)c(OC)c1,1.25%,30.9%,-7.55%,25.2%,28.1%,-9.7%
CCCC1OC(c2cc3c(cc2Br)OCO3)OCC1CC (centres undefined),-4.5%,-8.9%,9.25%,3.1%,23.1%,-4.7%
COc1ccc(C2c3c(ccc4ccccc34)Oc3ccc4ccccc4c32)cc1,-8.05%,-23.6%,7.5%,6.85%,2.85%,-8.45%
O=C1[C@H]2ON(c3ccccc3)C(c3ccccc3)[C@H]2C(=O)N1c1ccc(Cc2ccc(N3C(=O)[C@@H]4ON(c5ccccc5)C(c5ccccc5)[C@@H]4C3=O)cc2)cc1 (some centres undefined),3.1%,3.45%,12.6%,21.5%,26.5%,11.8%
N=C(N)SCCCCCSC(=N)N,4.05%,-12.2%,-4.9%,-3.15%,-6.35%,12.8%
Nc1nnc2nc(C3(c4nc5nnc(N)n5[nH]c4=O)CCCC3=O)c(=O)[nH]n12,13.4%,-10.8%,-8.7%,3.45%,4.6%,16.2%
Cc1cc(-c2cc(C)c(O)c(C)c2)cc(C)c1O,17.1% and -1.5%,16.6% and 0.8%,39.1% and -7.05%,14.9% and -4.3%,4.7% and -35.7%,23.2% and 3.3%
CCOC(=O)c1c(-c2ccc([N+](=O)[O-])cc2)c(C=O)n(-c2ccccc2)c1C,4.2%,-5.45%,-0.55%,-21.8%,36.9%,6.7%
CC(=O)CC(=O)ON(C)C(=O)Cc1ccccc1,29.6%,15.2%,-2.75%,-4.4%,-6.1%,-8.35%
COc1cc(C)cc2c1C(C)(C)CCC2(C)C,5.4%,-24.6%,-5.8%,-7.15%,16%,-0.65%
Cc1nn2c(nnn2CCO)c1-c1ccccc1,10.7%,-5.65%,-15%,-10.6%,-25.4%,15.8%
